# DT40 TDP1 CPT: growth inhibition of DT40 Tdp1-/-;hTDP1 cells with camptothecin (screen for TDP1 inhibitors); AID 686979; 420,000 compounds, 12% hits; Potency, µM (series often up to 46.2 µM), for inactives: at the highest dose activity change, negative = growth inhibition, usual class: inhibitors; chicken DT40 Tdp1-/-;hTDP1 cells + 20 nM CPT, ATP luminescence, 48 h; note: % is set by controls: 0 for no effect and ±100 for the full control effect; nearly all actives have a fitted effect of over 55% in size
#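 Chicken DT40 Tdp1-/- cells stably complemented with human TDP1 were seeded at 400 cells/well in medium containing 20 nM camptothecin, exposed to pin-transferred compounds, and grown at 37 °C for at least 48 hr. Viability was read as ATP luminescence.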
# DT40 TDP1 no CPT: qHTS for Inhibitors of human tyrosyl-DNA phosphodiesterase 1 (TDP1): qHTS in cells in absence of CPT; DT40 Tdp1-/- hTDP1 cells, no CPT, ATP luminescence, 48 h; Potency, µM (titrated, usually from 46.2 µM), without a hit: at the top dose activity change, negative = growth inhibition, hits mostly inhibitors; 420,000 compounds, 15% hits; AID 686978, 2013; note: % is set by controls: 0 for no effect and ±100 for the full control effect; nearly all actives have a fitted effect of over 55% in size
#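 Growth kinetics read by CellTiter-Glo luminescence after ≥48 hr at 37 °C. Cells: DT40 Tdp1-/- stably carrying human TDP1, 400 per well, compound exposure in the absence of CPT (DMSO vehicle).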
# TGFb SMAD3 inh: inhibitors of TGF-b signaling; HepG2 CAGA-GFP TGF-b/SMAD3 reporter, GFP fluorescence, 18 h; TGF-beta stimulated, 500 pg/mL final; Potency, µM (top dose mostly 46.1 µM), without a hit: at the top dose activity, negative = inhibition, usual class: inhibitors; 410,000 compounds, 1.2% hits; AID 588855; note: % is set by controls: 0 for no effect and ±100 for the full control effect; nearly all actives have a fitted effect of over 65% in size
#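 Inhibition was scored as loss of TGF-beta-induced (500 pg/mL final, 18 hours, 37 degrees C) GFP in HEPG2 cells carrying a CAGA-GFP reporter, in DMEM with 1% FBS. Well GFP was summed per cell; Activity was normalised to unstimulated and stimulated DMSO wells, then concentration-response fitting.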
# HepG2 viability: counter-screen for TGF-b inhibitors: cytotoxicity in HepG2 cells. HepG2 CAGA-GFP viability, ATP luminescence, 18 h. Potency, µM (doses to about 46.1 µM), for inactives: at the top dose activity change, negative = cytotoxicity, hits mostly cytotoxic. 410,000 compounds, 0.76% hits. AID 588856
#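 HepG2 CAGA-GFP cells (1000/well, DMEM with 1% FBS) received compound, then TGF-beta at 500 pg/mL final, and were incubated 18 hours at 37 degrees C. Viability was read by CellTiter-Glo luminescence. Media-only wells were set as complete cell-killing and DMSO as no toxicity.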
# S2 tox: viability counter-screen for ATXN expression inhibitors | S2 cells (HEK-293 line with an ATXN2-luciferase reporter) viability, CellTiter-Fluor protease fluorescence, 24 h | Potency, µM (titrated, usually from 56.7 µM), usual class: cytotoxic | 400,000 compounds, 0.49% hits | AID 651635; note: nearly all actives have a fitted effect of over 40% in size
# ATXN2 expr inh: inhibitors of ATXN2 expression; 360,000 compounds, 0.72% hits; HEK-293 ATXN2-luciferase reporter, luminescence, 24 h; Potency, µM (doses to about 57 µM), for the others: top-dose activity change, negative = inhibition, actives largely listed as inhibitors; note: % is set by controls: 0 for no effect and ±100 for the full control effect; nearly all actives have a fitted effect of over 55% in size
#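 qHTS (up to 57 uM final) was run with 24 h compound exposure of reporter cells at 37 °C. Each well was multiplexed: SteadyGlo luminescence measured ATXN2-luciferase expression after a fluorogenic Gly-Phe-AFC viability readout (25 uM final).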
# The depositor's hits bear a star; i = inactive; u = inconclusive; x = not tested or not shown; [ ] = dose if it differs, or a comment. Compounds with a hit are over-represented: about 17% of the library has one in this group of screens. Calls come from the whole dose curve; as a rule, active = well fitted curve in the direction sought with a large enough effect; inconclusive = small, poorly fitted or top-dose-only effect, or another doubt; inactive = no such curve, though single readings can be large; an effect the other way counts as inactive or inconclusive. Potency is the fitted concentration of half-maximal effect.
SMILES,DT40 TDP1 CPT,DT40 TDP1 no CPT,TGFb SMAD3 inh,HepG2 viability,S2 tox,ATXN2 expr inh
CCCCOc1ccc(C(=O)CCN2CCCCC2)cc1,8.2µM*,6.5µM*,u,-81%,i,u
Cc1noc(C)c1COC(=O)CCCc1c[nH]c2ccccc12,1%,-16%,-2%,1%,i,-5%
O=C(O)CC1(CC(=O)Nc2ccccc2Br)CCCC1,-5%,-18%,15%,22%,i,3%
O=C(Nc1nnc(S(=O)(=O)N2CCCC2)s1)c1cccc([N+](=O)[O-])c1,-24%,-6%,-19%,1%,i,14%
Nc1nc2ccccc2n1CCOc1ccc(Cl)cc1,u,u,u,-40%,i,-26%
COc1ccc(C(=O)n2nc(-c3ccco3)nc2NCc2cccs2)cc1OC,u,u,8%,4%,i,22%
Cc1ccn(-c2ccc(NC(=O)c3cccs3)cc2)n1,u,12µM*,-3%,-49%,i,16%
COC(=O)C(NC(C)=O)(Nc1nc2c(C)cc(C)cc2s1)C(F)(F)F (centres undefined),u,16µM*,-9%,-16%,i,-28%
COc1ccc(Cl)cc1-n1c(N)c(C(N)=O)sc1=S,16µM*,21µM*,-15%,-1%,i,0%
COC(=O)CSc1nccc(C)n1,6%,4%,-13%,-14%,i,x
O=C(c1ccc(Cl)c([N+](=O)[O-])c1)N1CCN(c2ccccn2)CC1,-10%,u,11%,3%,i,1%
CCC(C)(C)NC(=O)C(OC(=O)c1cc2sccc2n1C)c1ccc(OC)cc1 (centres undefined),-9%,-16%,-1%,3%,u,-5%
Cn1nnnc1SCCCNCc1cc(Br)ccc1OCc1ccccc1,23µM*,10µM*,u,-61%,u,-38%
COC(=O)COc1cccc2c(=O)n(CC(=O)NCc3ccc(F)cc3)ccc12,1µM*,1.2µM*,-24%,-58%,u,-21%
CCOc1ccc(NC(=S)NC(=O)/C=C/c2ccc(C)cc2)c([N+](=O)[O-])c1,15µM*,13µM*,-27%,-7%,u,u
COc1ccc2nc(-c3ccco3)c(-c3ccco3)nc2c1,18µM*,u,0%,5%,x,55%
CC(C)(C)NC(=O)NC(=O)COC(=O)c1cccc(NS(=O)(=O)c2ccc(F)c(F)c2)c1,-26%,u,0%,-7%,i,1%
Cc1ccc(CNC(=O)CCS(=O)(=O)c2ccc3c(c2)CC(C)N3C(=O)C2CC2)cc1 (centres undefined),7.3µM*,5.8µM*,u,0%,u,-30%
COc1ccccc1N1CCN(CC(=O)c2c[nH]c3ccccc23)CC1,u,10µM*,-7%,-21%,i,-14%
CCn1c(C)c(CS(=O)(=O)c2ccccc2)[nH]c1=O,4.1µM*,2.9µM*,-11%,-27%,i,1%
C=CC[C@]12C=C(OC)C(=O)C=C1O[C@@H](c1ccc3c(c1)OCO3)[C@H]2C,1%,-17%,22%,-1%,i,-2%
Cn1c(=O)c2c(nc(OCc3cccnc3)n2Cc2c(F)cccc2Cl)n(C)c1=O,u,u,-9%,7%,i,-15%
Cn1cccc1C(C#N)c1ncc(C(F)(F)F)cc1Cl (centres undefined),u,7.3µM*,-30%,-23%,i,-10%
N#CC1=C(N)Oc2cc(O)c(C=Nc3ccccc3)cc2C1c1ccccc1 (centres undefined),-18%,u,-68%,-48%,u,u
Cc1ccc(C)c(NC(=O)CCc2nc(-c3ccc(C(C)(C)C)cc3)no2)c1,23µM*,16µM*,u,-41%,u,u
SMILES,DT40 TDP1 CPT,DT40 TDP1 no CPT,TGFb SMAD3 inh,HepG2 viability,S2 tox,ATXN2 expr inh
CCc1ccc(NC(=O)CC2C(=O)N(c3ccc(C)cc3)C(=O)N2CCc2ccncc2)cc1 (centres undefined),u,23µM*,u,-17%,u,-22%
CC(C)C(=O)N1CCC(c2nc(-c3ccc(S(=O)(=O)N4CCCC4)cc3)no2)CC1,u,u,4%,-2%,i,2%
O=C(CSc1nc2ccccc2nc1Cc1ccccc1)N1CCCc2ccccc21,u,u,-24%,0%,x,x
COc1ccc(C(=O)c2sc3nc(C)cc(-c4cccs4)c3c2N)cc1,u,u,45%,-22%,x,x
CN1C(=O)c2ccccc2Sc2ccc(NC(=O)c3ccccc3F)cc21,18µM*,15µM*,-26%,-20%,i,u
O=c1[nH]c2c(c3c1CCCC3)CCCC2,21µM*,-15%,-4%,-17%,i,2%
C[C@@H]1CN([C@@H](C)CO)C(=O)c2cc(Br)cnc2O[C@H]1CN(C)C(=O)c1ccc2c(c1)OCO2,-3%,1%,13%,0%,i,-7%
O=C(Nc1nnc(S(=O)(=O)N2CCCCC2)s1)c1cccc(Br)c1,23µM*,15µM*,-13%,-26%,u,2%
Cc1ccc(C(=O)c2c(C)oc3c2C(=O)C(=O)c2ccccc2-3)cc1,2.1µM*,2.6µM*,u,-62%,x,u
Cc1ccc(N(Cc2ccccc2)C(=O)c2ccc(C)c(S(=O)(=O)N3CCOCC3)c2)cc1,u,u,-15%,-12%,i,x
COc1cc2c(cc1OC)C(CCc1ccccc1)=NCC2,u,16µM*,-16%,-18%,i,-15%
CCc1ccc(NC(=O)c2sc3nc(-c4ccccc4)cn3c2C)cc1,u,u,-1%,-16%,x,x
COc1ccc(Nc2nc(-c3cccs3)nc3ccccc23)cc1S(=O)(=O)N1CCOCC1,18µM*,3.3µM*,u,-37%,i,-4%
COc1ccccc1C(=O)NNC(=S)NC(=O)c1cc(OC)c(OC)c(OC)c1,18µM*,6.5µM*,-8%,-19%,i,u
CCN(CC)c1ncnc2c1ncn2[C@H]1CN(Cc2ccc(-c3ccccc3)cc2)C[C@@H](CO)O1,u,16µM*,u,-116%,i,u

# Compound activity as filed in PubChem BioAssay.
